KLF5 inhibitor = suppresses KLF5 promoter-driven expression. DLD-1 KLF5 promoter-luciferase reporter, luminescence. inhibition, % at 5 µM. 0.23% of 290,000 active. AID 1700;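 active means inhibition above a per-plate limit of that plate's mean compound inhibition plus 3 SD, cut at about 60% in these data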;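 further: 0% = DMSO wells and 100% = LY294002 at 200 µM; higher means less KLF5 promoter-driven luciferase light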
Ba/F3 V617F tox = loss of viability in JAK2V617F-driven Ba/F3 cells. inhibition, % at 5.6 µM. 1.1% of 220,000 active. AID 1446. Ba/F3 EpoR-JAK2V617F viability, ATP luminescence;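 active means inhibition above the campaign mean plus 3 SD over all tested compounds, cut at about 24% in these data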;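 further: cytokine-independent growth of Ba/F3 cells driven by EpoR plus mutant JAK2; 0% = DMSO-treated cells and 100% = JAK inhibitor I control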
IEC-6 tox-1 = counter-screen for KLF5 inhibitors: cytotoxicity in IEC-6 cells; IEC-6 cytotoxicity, luminescence viability; inhibition, % at 5 µM; 0.78% of 290,000 active; AID 1825; in the data active means inhibition above about 22%;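 further: 0% = plate median of test compound wells and 100% = cytotoxic reference compound wells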
APP transl inh = APP translation inhibition. SH-SY5Y APP 5'UTR-luciferase reporter, luminescence. inhibition, % at 2 µM. 0.82% of 190,000 active. AID 1285;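 active means inhibition above a set limit, derived from the sample mean plus 3 SD, cut at about 45% in these data; inconclusive means one replicate passes the limit while the other fails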
BaF3 tox = counter-screen for JAK2V617F inhibitors: parental Ba/F3 viability inhibitors; CellTiter-Glo ATP luminescence; inhibition, % at 5.6 µM; 1.1% of 220,000 active; AID 1486;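 active means inhibition above a per-campaign cutoff, the mean inhibition of all tested compounds plus 3 SD, cut at about 27% in these data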;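 further: 0% = DMSO wells and 100% = JAK Inhibitor I control wells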
aSyn 5UTR inh = MLPCN primary screen, SNCA 5' untranslated region; inhibition, % (tested at 7.5 µM); alpha-synuclein 5'UTR reporter, inhibitor activity; AID 1813; 0.82% of 300,000 active; in the data active means inhibition above about 60%; inconclusive means no clear call, values can overlap the other calls;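 further: H4 neuroglioblastoma cells stably carrying SNCA 5'UTR luciferase fusion; 0% = DMSO wells and 100% = positive control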
KLF5 inh confirm = KLF5 inhibition, confirmation assay; shares compounds with KLF5 inhibitor; DLD-1 KLF5 promoter firefly luciferase reporter, luminescence; inhibition, % at 4 µM; 79% of 610 active; AID 1834;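 active means inhibition above a set limit taken from the earlier primary screen, cut at about 63% in these data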;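 further: 0% = DMSO wells and 100% = LY294002 at 200 µM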
IEC-6 tox-2 = kills rat IEC-6 cells in KLF5 counter-screen | AID 1905 | 56% of 610 active | IEC-6 rat intestinal cells, viability luminescence | inhibition, % at 4 µM | shares compounds with KLF5 inhibitor; in the data active means inhibition above about 23%;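 further: cells exposed to compounds for 48 hours before viability read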
Numbers without * were called inactive; ? = inconclusive; / = no result given. In the library only some 2.2% were active in any assay of this set; here they are far more common.

SMILES | KLF5 inhibitor | Ba/F3 V617F tox | IEC-6 tox-1 | APP transl inh | BaF3 tox | aSyn 5UTR inh | KLF5 inh confirm | IEC-6 tox-2
Cc1cc(C(=O)OCC(=O)Nc2c(F)cccc2F)c(C)n1-c1ccccc1 | -54.4 | 2.8 | 7.3 | -56.1 | 2.0 | -103.1 | / | /
O=C(c1c[nH]c2ccccc12)C(O)C(c1ccccc1)N1CCOCC1 (configuration not stated) | -11.0 | -3.8 | -3.3 | -6.4 | 4.2 | -13.5 | / | /
COC(=O)c1ccc2nc(C)cc(Nc3ccc(N(C)C)cc3)c2c1 | 17.0 | 4.2 | 1.5 | 0.3 | 5.9 | -3.6 | / | /
CC1=CC(C)(C)N2C(=O)C3(SCC(=O)N3c3ccc(O)cc3)c3cc(C)cc1c32 (configuration not stated) | -13.7 | -2.4 | -3.4 | 2.8 | 2.8 | 5.1 | / | /
CCN(CC)CCCNc1nc(N)c([N+](=O)[O-])c(N2CCCCCC2)n1 | -88.8 | / | 7.8 | / | / | -23.6 | / | /
O=[N+]([O-])c1cc([N+](=O)[O-])c2cc(-c3cccnc3)[nH]c2c1 | / | / | / | / | / | 0.6 | / | /
COc1ccc(C(=O)N/N=C/c2cc(Br)ccc2O)cc1OC | 68.2* | 15.6 | 4.1 | / | -0.1 | 44.0 | 91.8* | -2.7
C=CCNC(=S)NNC(=O)c1ccc(OCCC)cc1 | -6.2 | -1.7 | 0.3 | -0.3 | 5.6 | 6.9 | / | /
O=C(CN1C(=O)c2ccccc2S1(=O)=O)c1ccc2c(c1)OCCO2 | 90.8* | 3.6 | 2.4 | / | 0.2 | 111.2* | 96.9* | -0.9
CCN1CCN(C(CNS(=O)(=O)c2ccccc2)c2cccnc2)CC1 (configuration not stated) | -32.5 | / | 2.3 | / | / | -24.3 | / | /
CCn1c(O)c(N=NC(=O)CNC(=O)Cc2ccccc2)c2ccccc21 | 2.8 | / | 1.8 | / | / | -4.0 | / | /
COc1ccc(/C=N/NC(=O)CCn2c3ccccc3c3ccccc32)cc1O | 73.5* | 77.8* | 10.3 | 86.8* | 70.6* | 18.6 | 79.3* | 11.5
C/C(=N\Nc1cccc(Cl)c1)C1(C)N(O)C(C)(C)C(c2ccco2)=[N+]1[O-] (configuration not stated) | -0.8 | -0.3 | -2.9 | / | 3.2 | 13.2 | / | /
O=C(CCCc1ccccc1)c1ccc2c(c1)OCCO2 | 70.2* | 4.9 | 3.1 | -41.7 | 5.0 | 86.2* | 88.2* | -5.4
Clc1ccc2c(c1)C=Nc1c(NCc3ccccc3)ncnc1O2 | -0.5 | -1.5 | -1.3 | -24.5 | 3.3 | 12.5 | / | /
O=C(O)c1cccc(COc2ccc3c(c2)CCC3)c1 | 97.6* | 2.8 | 0.5 | / | -0.8 | 80.6* | 99.8* | 0.2
Cc1cccc(CC(=O)NCCN2CCCCC2)c1 | 6.6 | / | 9.3 | / | / | 13.6 | / | /
O=C(CN1C(=O)c2ccccc2S1(=O)=O)c1ccc(Cl)cc1Cl | 83.7* | / | 3.4 | / | / | 77.7* | 83.3* | -4.3
O=C(CN1C(=O)c2ccccc2S1(=O)=O)c1ccccc1Cl | 69.8* | / | 0.1 | / | / | 100.6* | 46.4 | -2.3
O=[N+]([O-])c1ccc(C2=NCCO2)cc1 | -50.9 | 0.8 | -1.6 | / | -9.0 | -32.6 | / | /
CC(C)S(=O)(=O)c1csc(C(=O)Nc2ccc(F)cc2)c1N | -107.5 | 1.8 | -2.1 | / | 3.0 | -100.0 | / | /
CCc1ccn2cc(-c3ccc4c(c3)OCO4)nc2c1 | 66.2* | 5.6 | 5.5 | / | 7.4 | 107.0* | 62.4* | 5.6
O=C(NCCc1ccccc1)c1ccc2c(c1)OCO2 | 62.7* | / | 1.7 | / | / | 90.9* | 39.1 | 6.0
Cc1ccc(-n2c(-c3ccc(Br)cc3)c[n+]3c2CCc2ccc4cccnc4c2-3)cc1 | 68.6* | 97.0* | 56.5* | 2.6 | 91.3* | 85.9* | 111.5* | 50.4*
COC(=O)CN(c1cccc(C)c1)S(=O)(=O)c1ccccc1 | 4.9 | / | 11.3 | / | / | -5.3 | / | /
SMILES | KLF5 inhibitor | Ba/F3 V617F tox | IEC-6 tox-1 | APP transl inh | BaF3 tox | aSyn 5UTR inh | KLF5 inh confirm | IEC-6 tox-2
FC(F)Oc1ccc(-c2csc(Cc3nnc4n3CCCCC4)n2)cc1 | 11.4 | 5.5 | 5.5 | -0.5 | 3.2 | 21.2 | / | /
COc1cc(OC)c2cc(C(=O)N/N=C/c3ccccc3O)[nH]c2c1 | 83.8* | / | 15.1 | / | / | -31.0 | 57.3 | 2.4
O=C1CCCc2nc3c(cc21)C(O)Oc1ccccc1-3 (configuration not stated) | 109.6* | -1.6 | 2.1 | -9.8 | -2.2 | -31.0 | -4.4 | 5.4
COc1ccccc1CC(=O)Nc1cccc(S(=O)(=O)N2CCOCC2)c1 | -26.4 | / | -1.1 | / | / | -0.6 | / | /
O=C(CCn1cnc2ccccc2c1=O)Nc1cccc(Cl)c1Cl | -35.9 | 0.1 | -2.1 | -1.1 | 6.0 | 26.2 | / | /
CCc1nc(N2CCN(S(C)(=O)=O)CC2)c2c3c(sc2n1)CCCC3 | 5.3 | 0.4 | -2.1 | 11.8 | 5.4 | -10.2 | / | /
COc1cc(/C=C(\C#N)C(=O)N2CCOCC2)ccc1OCc1ccccc1 | -20.1 | -0.8 | -1.4 | -37.2 | 7.8 | -120.4 | / | /
CC(=O)N(C)c1ccc(NC(=S)Nc2cccc3ccccc23)cc1 | -76.2 | 3.2 | 7.7 | -12.8 | 3.8 | -168.2 | / | /
CCOc1ccc(-c2ccc(SC)nn2)cc1 | 77.8* | 9.9 | 10.3 | -77.1 | 11.9 | 75.6* | 59.6 | 14.0
Cc1ccc2nc(NC(=O)CCCc3nc4ccccc4s3)sc2c1 | 88.5* | 2.1 | -0.7 | -62.0 | 21.2 | 44.5 | 97.6* | 5.8
O=C(NCCN1CCOCC1)C(=O)c1c[nH]c2ccccc12 | -22.4 | / | -7.9 | / | / | 9.8 | / | /
O=c1[nH]c(=O)n([C@H]2C[C@H](O)[C@@H](CO)O2)cc1F | 62.3* | 99.5* | 93.8* | 69.0* | 97.5* | 80.2* | 45.2 | 87.2*
O=C(NCC1CCCO1)c1nn2c(C(F)(F)F)cc(-c3cc(Br)cs3)nc2c1Br (configuration not stated) | -6.9 | / | -5.7 | / | / | 26.3 | / | /
O=C(Nc1nc2cc3c(cc2s1)OCCO3)C1=COCCO1 | 95.6* | 11.5 | 17.1 | / | 11.2 | 99.0* | 92.4* | 10.1
O=C(NC1=NCCS1)C1COc2ccccc2O1 (configuration not stated) | 68.8* | 3.4 | -0.4 | 1.7 | 3.5 | 98.2* | 71.0* | -8.0
O=C(Nc1cccc(O)c1)c1cc(-c2ccc3c(c2)OCO3)on1 | 83.4* | / | 0.4 | / | / | 69.3* | 71.8* | -7.3
O=C1CN(C(=O)c2ccccc2)c2ccccc2N1 | -18.2 | 1.3 | 10.6 | -11.3 | 1.7 | 18.8 | / | /
COc1ccc(C(=O)C2CCCN(C3Cc4ccccc4C3)C2)c(OC)c1 (configuration not stated) | -25.4 | 6.0 | 2.9 | -13.5 | -9.7 | 0.0 | / | /
COc1ccc(-n2ncc3c(N4CCCCC4)ncnc32)cc1 | 65.3* | 1.5 | 1.8 | -39.3 | 3.4 | 101.2* | 88.3* | -5.6
CC(=O)Nc1ccc(S(=O)(=O)NCCC(=O)Nc2ccc(C)cn2)cc1 | 1.6 | / | 3.2 | / | / | 14.8 | / | /
Cc1cc(Br)cc(/C=N/NC(=O)c2ccc3c(c2)OCO3)c1O | 70.5* | / | 16.3 | / | / | 7.8 | 60.6 | 15.0
Cc1ccc(NC(=O)n2ncc3c(C)cccc32)cc1F | 83.3* | / | 5.5 | / | / | -70.9 | 85.4* | 5.4
O=C(CCl)Nc1cc(SCC(O)CO)cc([N+](=O)[O-])c1 (configuration not stated) | 84.3* | 99.1* | 14.4 | -16.4 | 98.8* | 110.0* | 112.5* | 33.5*

Bioassay records (PubChem BioAssay)
